SMILES strings stand for the structures. Values joined by “and” are separate entries in the source; they are usually repeats but may differ in a detail not shown here. Equal values may be shown once. Inconclusive results are not listed. Some structures have more than one record in an assay (separate samples or runs), and their calls can disagree. Active and inactive are the calls of the source. The calls were made as follows, unless noted: active = hit-call score of the fitted dose curve at least 0.9, where 1 is the maximum; inconclusive = response in the unintended direction; inactive = score below 0.9.

Read-out in assay [1]: solute carrier (SLCO1B1), SLCO1B1 (gene 10599)
The assay is described as follows: LTEA_HepaRG_SLCO1B1: Life Technologies and Expression Analysis (LTEA) Assay for solute carrier (SLCO1B1) using HepaRG (AID 2283530; active = hit-call score of the fitted dose curve at least 0.9, where 1 is the maximum; inactive = score below 0.9). The settings on record: mRNA level, 48 h; actives raise or lower the signal. An outline of the steps: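 Differentiated human HepaRG cells, plated 48 h, switched to serum-free induction medium and exposed in duplicate for 48 h to 8 half-log concentrations (top 100 uM) in 0.5% DMSO. SLCO1B1 mRNA by TaqMan qRT-PCR, normalized to ACTB/GAPDH/POLR2A.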

Read-out in assay [2]: sulfotransferase 2A1 (SULT2A1), SULT2A1 (gene 6822)
The assay can be described thus: LTEA_HepaRG_SULT2A1: Life Technologies and Expression Analysis (LTEA) Assay for sulfotransferase 2A1 (SULT2A1) using HepaRG (AID 2283531; active = hit-call score of the fitted dose curve at least 0.9, where 1 is the maximum; inactive = score below 0.9). The following applies: mRNA level, 48 h; actives raise or lower the signal. The essentials:
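Differentiated human HepaRG cells in serum-free induction medium were exposed for 48 h to eight half-log concentrations (top 100 uM, 0.5% DMSO). SULT2A1 mRNA was measured by qRT-PCR, normalized to ACTB, GAPDH and POLR2A, and fitted bidirectionally against DMSO.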

Read-out in assay [3]: Transforming Growth Factor (TGFA), TGFA (gene 7039)
The assay can be described thus: LTEA_HepaRG_TGFA: Life Technologies and Expression Analysis (LTEA) Assay for Transforming Growth Factor (TGFA) using HepaRG (AID 2283532; active = hit-call score of the fitted dose curve at least 0.9, where 1 is the maximum; inactive = score below 0.9). The following applies: mRNA level, 48 h; actives raise or lower the signal. An outline of the steps:
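Differentiated HepaRG cells exposed 48 hours in serum-free induction medium, 0.5% DMSO vehicle, 8-point half-log series from 100 uM, in duplicate. TGFA mRNA by TaqMan qRT-PCR, normalised to ACTB, GAPDH, POLR2A; bidirectional fit versus DMSO.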

Read-out in assay [4]: Transforming Growth Factor (TGFB1), TGFB1 (gene 7040)
The assay is described as follows: LTEA_HepaRG_TGFB1: Life Technologies and Expression Analysis (LTEA) Assay for Transforming Growth Factor (TGFB1) Transporter using HepaRG (AID 2283533; active = hit-call score of the fitted dose curve at least 0.9, where 1 is the maximum; inactive = score below 0.9). The settings on record: mRNA level, 48 h; actives raise or lower the signal. The essentials: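 Differentiated human HepaRG cells in serum-free induction medium were exposed in duplicate for 48 h to eight concentrations (top 100 uM, half-log steps, 0.5% DMSO). TGFB1 mRNA was quantified by qRT-PCR, normalized to ACTB, GAPDH, POLR2A, and fitted bidirectionally against DMSO.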

Read-out in the next assay: TIMP1, TIMP1 (gene 7076)
The assay is described as follows: LTEA_HepaRG_TIMP1: Life Technologies and Expression Analysis (LTEA) Assay for TIMP1 using HepaRG (AID 2283534; active = hit-call score of the fitted dose curve at least 0.9, where 1 is the maximum; inactive = score below 0.9). The following applies: mRNA level, 48 h; actives raise or lower the signal. The essentials: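 Differentiated human HepaRG cells in serum-free induction medium were exposed 48 h to chemicals (8 half-log concentrations, top 100 uM, 0.5% DMSO). TIMP1 mRNA was quantified by TaqMan qRT-PCR, normalized to ACTB/GAPDH/POLR2A; bidirectional fit versus DMSO.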

Read-out in assay [5]: Tumor necrosis factor receptor 1 (TNFRSF1A), TNFRSF1A (gene 7132)
The assay can be described thus: LTEA_HepaRG_TNFRSF1A: Life Technologies and Expression Analysis (LTEA) Assay for Tumor necrosis factor receptor 1 (TNFRSF1A) using HepaRG (AID 2283535; active = hit-call score of the fitted dose curve at least 0.9, where 1 is the maximum; inactive = score below 0.9). The settings on record: mRNA level, 48 h; actives raise or lower the signal. An outline of the steps:
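Differentiated human HepaRG cells were exposed in duplicate for 48 h in serum-free induction medium to eight concentrations (top 100 uM, half-log steps, 0.5% DMSO). TNFRSF1A mRNA was quantified by qRT-PCR, normalized to ACTB, GAPDH and POLR2A, then fitted bidirectionally against DMSO.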

Read-out in assay [6]: Thyroid Hormone Responsive (THRSP), THRSP (gene 7069)
The assay is described as follows: LTEA_HepaRG_THRSP: Life Technologies and Expression Analysis (LTEA) Assay for Thyroid Hormone Responsive (THRSP) using HepaRG (AID 2283536; active = hit-call score of the fitted dose curve at least 0.9, where 1 is the maximum; inactive = score below 0.9). The settings on record: mRNA level, 48 h; actives raise or lower the signal. The essentials:
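Differentiated HepaRG cells treated 48 h in serum-free induction medium with 8 half-log concentrations up to 100 uM (0.5% DMSO), duplicates. THRSP mRNA by TaqMan qRT-PCR normalised to ACTB, GAPDH, POLR2A; bidirectional fit versus DMSO.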

Read-out in assay [7]: Cellular tumor antigen p53 (Homo sapiens) (UniProt P04637)
The assay can be described thus: LTEA_HepaRG_TP53: Life Technologies and Expression Analysis (LTEA) Assay for Tumor Protein P53 (TP53) using HepaRG (AID 2283537; active = hit-call score of the fitted dose curve at least 0.9, where 1 is the maximum; inactive = score below 0.9). The following applies: mRNA level, 48 h; actives raise or lower the signal. An outline of the steps: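 Read-out is TP53 transcript level by microfluidic qRT-PCR, normalised to three housekeeping genes and fitted bidirectionally against DMSO. Human HepaRG cells received compounds for 48 h, highest concentration 100 uM.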

Read-out in assay [8]: UDP glucuronosyltransferase (UGT1A1), UGT1A1 (gene 54658)
The assay can be described thus: LTEA_HepaRG_UGT1A1: Life Technologies and Expression Analysis (LTEA) Assay for UDP glucuronosyltransferase (UGT1A1) using HepaRG (AID 2283538; active = hit-call score of the fitted dose curve at least 0.9, where 1 is the maximum; inactive = score below 0.9). The following applies: mRNA level, 48 h; actives raise or lower the signal. An outline of the steps: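 HepaRG cells, 0.5% DMSO vehicle, 48 h exposure in serum-free induction medium to 8-point half-log series topping at 100 uM, in duplicate. UGT1A1 mRNA by Fluidigm qRT-PCR, normalized to ACTB/GAPDH/POLR2A; bidirectional fit versus DMSO.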

Read-out in assay [9]: X-box binding protein 1 (XBP1), XBP1 (gene 7494)
The assay is described as follows: LTEA_HepaRG_XBP1: Life Technologies and Expression Analysis (LTEA) Assay for X-box binding protein 1 (XBP1) using HepaRG (AID 2283540; active = hit-call score of the fitted dose curve at least 0.9, where 1 is the maximum; inactive = score below 0.9). The settings on record: mRNA level, 48 h; actives raise or lower the signal. The essentials: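 Differentiated human HepaRG cells in serum-free induction medium were exposed in duplicate for 48 h to eight half-log concentrations up to 100 uM in 0.5% DMSO. XBP1 mRNA was quantified by qRT-PCR, normalised to ACTB, GAPDH and POLR2A, with bidirectional fitting against DMSO.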

Assay [10] in a line: LTEA_HepaRG_LDH_cytotoxicity: Cytotoxicity Assessment in the Life Technologies and Expression Analysis (LTEA) Assay (AID 2283563).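 As to AC50: LDH activity released into spent culture medium as a marker of cell death.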 An outline of the steps:
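Differentiated human HepaRG cells, plated 48 h beforehand, were switched to serum-free induction medium and exposed for 48 h to eight half-log concentrations (top 100 uM) in 0.5% DMSO. LDH was measured in spent medium; activity was fitted relative to DMSO vehicle.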

The nature of assay [11]: ATG_XTT_Cytotoxicity: Cytotoxicity Assessment in the Attagene TRANS-FACTORIAL HepG2 Assay (AID 2283584). An outline of the steps: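 HepG2 human liver cells, transiently transfected with multiple GAL4-UAS reporter units, were dosed and read at 24 h by XTT as cell number. Loss of signal was fitted relative to DMSO negative control baseline.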
Assay [12] addresses Cellular tumor antigen p53 (Homo sapiens) (UniProt P04637). The assay is described as follows: TOX21_p53_BLA_p2_ratio: Tox21 HCT-116 p53 Agonism Beta-lactamase Assay, Ratio, Phase 2 (AID 2283592). The essentials:
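HCT116 cells carrying a p53-responsive beta-lactamase reporter were plated, incubated 5 h at 37C, then dosed with compounds in DMSO (217-fold dilution) for 16 h. CCF4-AM substrate was added for 2 h at room temperature; the 460/530 nm emission ratio gave gain-of-signal activity relative to DMSO.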

A short description of assay [13]: TOX21_p53_BLA_p3_viability: Viability Assessment in the Tox21 HCT-116 p53 Agonism Beta-lactamase Assay, Phase 3 (AID 2283593).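 Also: cells exposed to compound for 16 h before reading.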 An outline of the steps: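 HCT116 cells, 4000/well, dosed 5 h after plating by pin transfer (217-fold dilution from DMSO stock) and incubated 16 h at 37C, 5% CO2. Viability read as ATP luminescence with CellTiter-Glo after 30 min at room temperature.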

Assay [14] deals with Cellular tumor antigen p53 (Homo sapiens) (UniProt P04637). The assay can be described thus: TOX21_p53_BLA_p3_ratio: Tox21 HCT-116 p53 Agonism Beta-lactamase Assay, Ratio, Phase 3 (AID 2283596). The essentials: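 HCT116 p53-bla cells (4000/well) given compound in DMSO (217-fold dilution) after 5 h, incubated 16 h at 37C. CCF4-AM substrate 2 h at room temperature; 460/530 nm emission ratio, gain fitted against DMSO.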
Sequence of Cellular tumor antigen p53 (Homo sapiens) (P04637 whole entry, looked up): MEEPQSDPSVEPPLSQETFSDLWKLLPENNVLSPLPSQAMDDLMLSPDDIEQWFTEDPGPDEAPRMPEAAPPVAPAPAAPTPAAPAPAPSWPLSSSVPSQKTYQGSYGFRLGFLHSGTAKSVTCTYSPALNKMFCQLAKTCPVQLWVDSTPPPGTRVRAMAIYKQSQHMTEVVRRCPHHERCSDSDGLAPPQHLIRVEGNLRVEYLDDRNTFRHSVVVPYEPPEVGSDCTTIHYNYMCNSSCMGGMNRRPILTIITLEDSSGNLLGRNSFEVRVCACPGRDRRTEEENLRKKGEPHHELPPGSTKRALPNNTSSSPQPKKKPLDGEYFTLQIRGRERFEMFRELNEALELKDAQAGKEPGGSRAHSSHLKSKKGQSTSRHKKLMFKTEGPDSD

Assay [15] in a line: TOX21_p53_BLA_p4_viability: Viability Assessment in the Tox21 HCT-116 p53 Agonism Beta-lactamase Assay, Phase 4 (AID 2283597).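 Also: hits lower the luminescence signal meaning cytotoxicity.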 An outline of the steps:
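HCT116 p53-bla cells (4000/well) rested 5 h at 37C, then received compounds in DMSO (217-fold dilution) for 16 h at 37C, 5% CO2. CellTiter-Glo was added after the CCF4-AM read, and luminescence was read after 30 min at room temperature.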

Assay [16] addresses Cellular tumor antigen p53 (Homo sapiens) (UniProt P04637). The assay can be described thus: TOX21_p53_BLA_p5_ratio: Tox21 HCT-116 p53 Agonism Beta-lactamase Assay, Ratio, Phase 5 (AID 2283599). The essentials:
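HCT-116 p53-bla cells (4000/well) plated 5 h, dosed with compound (217-fold DMSO dilution) for 16 h at 37 C; CCF4-AM substrate 2 h at room temperature. Activity is the 460/530 nm emission ratio (405 nm excitation), fitted in gain-of-signal direction versus DMSO.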

Assay [17] in a line: TOX21_p53_BLA_p5_viability: Viability Assessment in the Tox21 HCT-116 p53 Agonism Beta-lactamase Assay, Phase 5 (AID 2283600). An outline of the steps: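 Cells were plated at 4000/well, rested 5 h at 37C, then given compounds in DMSO (217-fold dilution) for 16 h at 37C, 5% CO2. Following the CCF4-AM beta-lactamase read, CellTiter-Glo was added and luminescence was read after 30 min at room temperature.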

In assay [18] the target is Cellular tumor antigen p53 (Homo sapiens) (UniProt P04637). The assay is described as follows: TOX21_p53_BLA_p4_ratio: Tox21 HCT-116 p53 Agonism Beta-lactamase Assay, Ratio, Phase 4 (AID 2283601). An outline of the steps:
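HCT-116 p53 beta-lactamase reporter cells (4000/well) preincubated 5 h, then compound (217-fold dilution of DMSO stock) for 16 h at 37C. CCF4-AM substrate added 2 h at room temperature; 460/530 nm emission ratio fitted upward versus DMSO.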

As to `O=C(O)CCCOc1ccc(Cl)cc1Cl`, the outcome in assay [1] is “inactive”; in [2], “inactive”; in assay [3], “inactive”; in [4] it was “inactive”; in the assay with TIMP1, TIMP1 (gene 7076), “inactive”; in [5], “inactive”. Moreover, the call in [6], in assay [7], in [9], in assay [10], in [11] and in [12] was inactive. Further, the compound was called inactive in assay [13], in assay [14], in assay [15], in assay [16], in [17] and in assay [18]. The half-maximal activity concentration (AC50) (in general, the midpoint of the concentration-response curve, whichever way the signal moves) in [8] was 34.5 µM (active).
As to `N#Cc1c(Cl)c(Cl)c(Cl)c(C#N)c1Cl`, the result in assay [1], in [2], in assay [3], in [4], in assay [5] and in [7] was inactive. The call in assay [8] and in assay [12] was inactive. The concentration at half-maximal activity (AC50) with TIMP1, TIMP1 (gene 7076) was 22.5 µM (active); in assay [6] it was 13.2 µM (active); in [9], 82.3 µM (active); in assay [10] it was 50 µM (active); in [12], 15.7 µM (active); in [13] it was 20.7 µM (active) and 23.1 µM (active). Besides, the AC50 in [14] was 815 nM (active) and 77.5 µM (active); in assay [15] it was 2.04 µM (active) and 2.82 µM (active); in [16] it was 85.4 µM (active) and 17.1 µM (active); in assay [17] it was 17.1 µM (active) and 15.8 µM (active); in [18] it was 1.11 µM (active) and 1.12 µM (active).

The values above are taken from PubChem BioAssay (EPA / NIEHS).
